# Results published in PubChem BioAssay (EPA / NIEHS).
# The source made the active and inactive calls. How the source made its calls: active means hit-call score of the fitted dose curve at least 0.9, where 1 is the maximum; inactive means score below 0.9.
# Read-out: sulfotransferase 2A1 (SULT2A1), SULT2A1 (gene 6822)
# Assay: LTEA_HepaRG_SULT2A1: Life Technologies and Expression Analysis (LTEA) Assay for sulfotransferase 2A1 (SULT2A1) using HepaRG (AID 2283531)
# Conditions: mRNA level, 48 h; actives raise or lower the signal
# How it was run: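 Transcript levels of SULT2A1, quantified by qRT-PCR and normalized to three housekeeping genes, serve as the readout. Human HepaRG cultures receive test chemicals for 48 h at up to 100 uM in half-log steps, with 0.5% DMSO vehicle.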
row,SMILES,outcome
1,CCOP(=S)(OCC)SCSCC,inactive
2,CCCCN(CCCC)SN(C)C(=O)Oc1cccc2c1OC(C)(C)C2,inactive
3,Cc1ccc([N+](=O)[O-])cc1C,inactive
4,CCCCc1ccccc1,inactive
5,CSC(C)(C)C=NO,inactive
6,CN(C)C(=O)Cl,inactive
7,CCCCCCCc1ccc(O)cc1,inactive
8,O=C(O)C(Cl)Cl,inactive
9,O=[N+]([O-])c1ccc(Cl)c(Cl)c1,inactive
10,CCOP(=S)(Oc1ccc([N+](=O)[O-])cc1)c1ccccc1 (centres undefined),inactive
11,CCNc1nc(Cl)nc(NC(C)(C)C)n1,inactive

# Read-out: Transforming Growth Factor (TGFA), TGFA (gene 7039)
# Assay: LTEA_HepaRG_TGFA: Life Technologies and Expression Analysis (LTEA) Assay for Transforming Growth Factor (TGFA) using HepaRG (AID 2283532)
# Conditions: mRNA level, 48 h; actives raise or lower the signal
# How it was run: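 qRT-PCR read-out of TGFA transcript, normalized to three housekeeping genes, fitted bidirectionally against 0.5% DMSO baseline. Human HepaRG cultures received chemicals for 48 h at eight half-log concentrations, top 100 uM.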
row,SMILES,outcome
1,CCOP(=S)(OCC)SCSCC,inactive
2,CCCCN(CCCC)SN(C)C(=O)Oc1cccc2c1OC(C)(C)C2,inactive
3,Cc1ccc([N+](=O)[O-])cc1C,inactive
4,CCCCc1ccccc1,inactive
5,CSC(C)(C)C=NO,inactive
6,CN(C)C(=O)Cl,inactive
7,CCCCCCCc1ccc(O)cc1,inactive
8,O=C(O)C(Cl)Cl,inactive
9,O=[N+]([O-])c1ccc(Cl)c(Cl)c1,inactive
10,CCOP(=S)(Oc1ccc([N+](=O)[O-])cc1)c1ccccc1 (centres undefined),inactive
11,CCNc1nc(Cl)nc(NC(C)(C)C)n1,inactive

# Read-out: TIMP1, TIMP1 (gene 7076)
# Assay: LTEA_HepaRG_TIMP1: Life Technologies and Expression Analysis (LTEA) Assay for TIMP1 using HepaRG (AID 2283534);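 further: TaqMan qRT-PCR signal normalized to ACTB GAPDH and POLR2A housekeeping genes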
# Conditions: mRNA level, 48 h; actives raise or lower the signal
# How it was run: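 Readout is TIMP1 mRNA level measured by qRT-PCR and normalized to three housekeeping genes. Human HepaRG cells were treated for 48 h in duplicate at eight concentrations up to 100 uM (0.5% DMSO); gain or loss fitted against DMSO.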
row,SMILES,outcome
1,CCOP(=S)(OCC)SCSCC,inactive
2,CCCCN(CCCC)SN(C)C(=O)Oc1cccc2c1OC(C)(C)C2,inactive
3,Cc1ccc([N+](=O)[O-])cc1C,inactive
4,CCCCc1ccccc1,inactive
5,CSC(C)(C)C=NO,inactive
6,CN(C)C(=O)Cl,inactive
7,CCCCCCCc1ccc(O)cc1,inactive
8,O=C(O)C(Cl)Cl,inactive
9,O=[N+]([O-])c1ccc(Cl)c(Cl)c1,inactive
10,CCOP(=S)(Oc1ccc([N+](=O)[O-])cc1)c1ccccc1 (centres undefined),inactive
11,CCNc1nc(Cl)nc(NC(C)(C)C)n1,inactive

# Read-out: Tumor necrosis factor receptor 1 (TNFRSF1A), TNFRSF1A (gene 7132)
# Assay: LTEA_HepaRG_TNFRSF1A: Life Technologies and Expression Analysis (LTEA) Assay for Tumor necrosis factor receptor 1 (TNFRSF1A) using HepaRG (AID 2283535)
# Conditions: mRNA level, 48 h; actives raise or lower the signal
# How it was run: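 Read-out is TNFRSF1A transcript level by TaqMan qRT-PCR, normalized to three housekeeping genes, scored as gain or loss of signal versus 0.5% DMSO. Human HepaRG cells received test chemicals for 48 h at up to 100 uM (half-log series).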
row,SMILES,outcome
1,CCOP(=S)(OCC)SCSCC,inactive
2,CCCCN(CCCC)SN(C)C(=O)Oc1cccc2c1OC(C)(C)C2,inactive
3,Cc1ccc([N+](=O)[O-])cc1C,inactive
4,CCCCc1ccccc1,inactive
5,CSC(C)(C)C=NO,inactive
6,CN(C)C(=O)Cl,inactive
7,CCCCCCCc1ccc(O)cc1,inactive
8,O=C(O)C(Cl)Cl,inactive
9,O=[N+]([O-])c1ccc(Cl)c(Cl)c1,inactive
10,CCOP(=S)(Oc1ccc([N+](=O)[O-])cc1)c1ccccc1 (centres undefined),inactive
11,CCNc1nc(Cl)nc(NC(C)(C)C)n1,inactive
